# In the library only some 19% were active in any assay of this set; here they are far more common.
# TDP1 cell CPT: qHTS for Inhibitors of human tyrosyl-DNA phosphodiesterase 1 (TDP1): qHTS in cells in presence of CPT. chicken DT40 Tdp1-/-;hTDP1 cells + 20 nM CPT, ATP luminescence, 48 h. Potency, µM (titrated, usually from 46.2 µM), inactives show top-dose activity change, negative = growth inhibition, usual class: inhibitors. actives 12% (n = 420,000). AID 686979, 2013; also: nearly all actives have a fitted effect of over 55% in size
#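 Chicken DT40 Tdp1-/- cells stably complemented with human TDP1 were seeded at 400 cells/well in medium containing 20 nM camptothecin, exposed to pin-transferred compounds, and grown at 37 °C for at least 48 hr. Viability was read as ATP luminescence.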
# KB-V1 MDR tox: qHTS assay for MDR1-selective chemotherapeutics: Primary screen using the drug-selected MDR subline cells KB-V1; KB-V1 MDR cells viability, CellTiter-Glo, 72 h; Potency, µM (highest dose often 46.1 µM), usual class: cytotoxic; actives 3.4% (n = 400,000); AID 1347076, 2019; also: nearly all actives have a fitted effect of over 60% in size
#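 Readout: CellTiter-Glo luminescence, 10 min after addition. Cells: KB-V1 MDR subline, 72 h at 37 degrees C with compound. Analysis: corrected, normalized data fitted to concentration-effect curves.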
# KB-3-1 tox: qHTS assay for MDR1-selective chemotherapeutics: Primary screen using the parental adenocarcinoma cell KB-3-1 | KB-3-1 viability, CellTiter-Glo ATP luminescence, 72 h | actives 1.4% (n = 400,000) | Potency, µM (titrated, usually from 46.1 µM), actives largely listed as cytotoxic; also: nearly all actives have a fitted effect of over 60% in size
#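 Cytotoxicity in the drug-sensitive parental line KB-3-1 was scored as loss of CellTiter-Glo luminescence following 72 h incubation with compound. Values come from curve fitting of normalized concentration-response data.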
# HT1080NT lethal: qHTS for induction of synthetic lethality in tumor cells producing 2HG: qHTS for the HT-1080-NT fibrosarcoma cell line | HT-1080-NT fibrosarcoma viability, CellTiter-Glo ATP luminescence, 48 h | Potency, µM (titrated, usually from 46.1 µM), for the others: top-dose activity, negative = less viability, most hits filed as cytotoxic | actives 1.6% (n = 360,000) | AID 686970, 2013;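 also: NT is the 2HG producing partner of a matched IDH1 knockdown line; 0% = DMSO-treated cells and -100% = media-only wells without cells; nearly all actives have a fitted effect of over 55% in size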
#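 Viability by CellTiter-Glo luminescence after 48 h compound exposure at 37C of HT-1080-NT cells (750/well, RPMI, 5% FBS). % activity scaled between DMSO wells and medium-only wells, then curve-fitted and categorized by curve class.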
# HT1080 IDH1KD tx: qHTS for induction of synthetic lethality in tumor cells producing 2HG: qHTS for the HT-1080-IDH1KD cell line. Potency, µM (titrated, usually from 46.1 µM), inactives show at the top dose activity, negative = toxicity, actives largely listed as cytotoxic. actives 2% (n = 360,000). HT-1080 IDH1 knockdown viability, ATP luminescence, 48 h;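 also: 0% = DMSO wells and -100% = cell-free medium wells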
#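 Using the IDH1-knockdown HT-1080 line run in the same batch and compound series as the NT line, viability after 48 h at 37 °C was determined by CellTiter-Glo luminescence and expressed as % activity.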
# TDP1 cell noCPT: qHTS for Inhibitors of human tyrosyl-DNA phosphodiesterase 1 (TDP1): qHTS in cells in absence of CPT; DT40 Tdp1-/- hTDP1 cells, no CPT, ATP luminescence, 48 h; Potency, µM (top dose mostly 46.2 µM), without a hit: at the top dose activity change, negative = growth inhibition, most hits filed as inhibitors; actives 15% (n = 420,000); AID 686978, 2013; also: nearly all actives have a fitted effect of over 55% in size
#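 Cells were dispensed at 400 per well, compounds added by pin tool, plates incubated ≥48 hr at 37 °C, then CellTiter-Glo added for 30 min at room temperature before luminescence reading. Line: DT40 Tdp1-/- complemented with hTDP1; camptothecin omitted.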
# Active calls of the source: *; i = inactive; ? = inconclusive; . = not tested or not shown. Calls follow the shape of the dose curve; as a rule, active = well fitted curve in the direction sought with a large enough effect; inconclusive = small, poorly fitted or top-dose-only effect, or another doubt; inactive = no such curve, though single readings can be large; an effect the other way counts as inactive or inconclusive. Unless noted, % is scaled to controls: 0 for no effect and ±100 for the full control effect; potency is read from the fitted curve at half-maximal effect.
SMILES,TDP1 cell CPT,KB-V1 MDR tox,KB-3-1 tox,HT1080NT lethal,HT1080 IDH1KD tx,TDP1 cell noCPT
Cc1ccc(S(=O)(=O)CCC(=O)N2CCN(c3ccc([N+](=O)[O-])cc3)CC2)cc1,18µM*,i,?,-3%,-2%,10µM*
COc1ccc(CCNC(=O)c2cc3c(=O)n4cccc(C)c4nc3n(CC3CCCO3)c2=N)cc1 (stereo unspecified),3.3µM*,i,i,-3%,0%,10µM*
NC(CCc1ccccc1)c1csc(Nc2cnccn2)n1 (stereo unspecified),23µM*,?,?,?,-21%,13µM*
Cc1oc(-c2ccc(Cl)cc2)nc1CN1CCCC(C(=O)NCCc2ccccc2)C1 (stereo unspecified),8.2µM*,?,?,.,.,5.8µM*
Cc1nnc2ccc(-c3ccc(NS(=O)(=O)c4ccc(F)cc4F)cc3)nn12,-11%,i,?,1%,-2%,?
CC(=O)Nc1cc(-c2cccc(N)c2)cn2c(-c3ccccc3)cnc12,18µM*,i,i,-14%,-24%,?
Cc1oc2c(c(C)cc3oc(=O)c(CC(=O)NCc4ccc(F)cc4)c(C)c32)c1C,-8%,.,.,.,.,-1%
COc1ccc(C(=O)Nc2ccccc2C(=O)Nc2ccncc2)cc1,?,?,?,-14%,-2%,16µM*
CCOC(=O)N1CCC(N(C(=O)Nc2ccccc2)C(C)CC)CC1 (stereo unspecified),?,15µM*,i,0%,3%,?
Cc1ccccc1NC(=S)NC(C)CCc1ccccc1 (stereo unspecified),?,i,i,-1%,8%,21µM*
Cc1ccc(P(C)(=O)c2ccc(C)cc2)cc1,-8%,i,i,9%,19%,-12%
O=C(COc1ccccc1F)NCc1ccc(-n2cccc2)cc1,-23%,i,i,-17%,-1%,?
Cc1ccc(C(=O)/C=C/N(C)C)o1,22%,i,i,7%,5%,5%
Cc1ccccc1C(=O)Nc1nnc(S(=O)(=O)N(C)Cc2ccco2)s1,-23%,i,i,?,-23%,-1%
c1ccc(-n2cc(CNCCc3cscn3)c(-c3ccc4c(c3)OCO4)n2)cc1,?,i,?,?,?,23µM*
C#CCOCCOCCOCCNc1nc(N2CCN(C(=O)CCCCCCCCCCNC(=O)[C@@H](CCSC)n3cc(CCO)nn3)CC2)nc(N2CCN(C(=O)CCCCCCCCCCNC(=O)[C@H](CO)n3cc(CCCCCN)nn3)CC2)n1,?,i,i,?,?,?
CCOc1ccccc1OCCN1CCC(Cc2ccccc2)CC1,-19%,i,i,-3%,-17%,?
Cc1cccc(N2C(N)=NC(N)=NC23CCCCC3)c1,16µM*,i,i,-2%,?,12µM*
Cc1ccc(C)c(C(=O)N2CCC(C3(c4ccccn4)NC(=O)N(CC4CCCO4)C3=O)CC2)c1 (stereo unspecified),8%,.,.,.,.,-8%
COc1cc(C(=O)N/N=C/c2ccc(OC(=O)c3ccccc3)c(OC)c2)ccc1O,-30%,i,?,1%,0%,-20%
O=C(CSc1nc2ccccc2c(=O)n1-c1ccccc1)N1CCc2ccccc2C1,26µM*,?,i,-10%,-26%,16µM*
CCCN(CCC)C(=O)Cc1coc2ccc3ccccc3c12,?,?,i,-14%,-11%,18µM*
COc1ccc(CCNC(=O)CSc2nnc(C(C)N(C)C)n2Cc2ccccc2)cc1OC (stereo unspecified),15%,i,i,6%,6%,-4%
Clc1ccc(CNc2ncnc3onc(-c4ccc(Cl)cc4)c23)cc1,?,i,i,.,.,18µM*
O=C(COc1ccccc1)Nc1nc(-c2ccc(S(=O)(=O)N3CCOCC3)cc2)cs1,?,i,i,-10%,-20%,?
SMILES,TDP1 cell CPT,KB-V1 MDR tox,KB-3-1 tox,HT1080NT lethal,HT1080 IDH1KD tx,TDP1 cell noCPT
O=C(Nc1ccc(Cl)c(Cl)c1)C1C2C=CC3(O2)C1C(=O)N(CCN1CCCCC1)C3C(=O)NC1CCCCC1 (stereo unspecified),?,i,i,21µM*,?,?
COc1ccc(CNC(=O)c2cc3c(=O)n(Cc4cccnc4)ccc3nc2C)cc1,10%,i,i,.,.,0%
O=C(NC(c1ccccc1)c1ccc2ccccc2n1)C1CCN(Cc2ccc(Oc3ccccc3)cc2)CC1 (stereo unspecified),?,i,i,?,13µM*,?
CCc1ccc(NS(=O)(=O)c2ccc3c(c2)oc(=O)n3C)cc1,?,i,i,-10%,-12%,-19%
O=CNc1cc(-c2cccc(F)c2)cn2c(-c3ccc(F)cc3)cnc12,29µM*,?,i,1%,18%,?
Oc1ccc2sc(-c3ccccc3O)c(-c3ccc(OCCN4CCCCC4)cc3)c2c1,21µM*,i,?,?,16µM*,?
CC(C)c1ccc(NC(=S)NCc2cccs2)cc1,-24%,23µM*,i,11µM*,?,-8%
CC(=O)Cc1nsc(NC(=O)c2ccc(COc3ccccc3C)o2)n1,-2%,i,i,?,?,12%
S=C(NCCc1ccccn1)Nc1ccc(Cl)c(Cl)c1,?,23µM*,i,16%,10%,?
CNc1ccccc1C(C)(C)c1cc(-c2cc(C)cc(C)c2)no1,?,i,i,-24%,?,?
Cc1[nH]c2ccccc2c1/C=C/c1nc2ccccc2c(=O)n1CCO,6.5µM*,12µM*,12µM*,?,-24%,4.6µM*
COc1ccccc1-c1sc2ccccc2c1-c1ccc(OCCN2CCCCC2)cc1,18µM*,i,i,?,?,15µM*
CCCCC(NC(=O)CCc1c(C)c2cc3c4c(oc3c(C)c2oc1=O)CCCC4)C(=O)O (stereo unspecified),2%,i,i,-5%,-8%,19%
COc1ccc(/C=N/NC(=O)c2ccc(=O)n(C)c2)cc1OC,7%,i,i,11%,20%,11%

# High-throughput results (PubChem)
